Bioassay records as filed in PubChem.
Mito fusion yeast: inhibitors of mitochondrial division or activators of mitochondrial fusion; Potency, µM (doses to about 46.1 µM), inactives show at the top dose growth rescue (activation), hits mostly activators; S. cerevisiae fusion-defective mutant growth rescue, CellTiterGlo 48 h; 320,000 tested, 0.23% active; also: % of control where 0% means no effect; nearly all actives have a fitted effect of over 45% in size
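Compounds are tested for their ability to restore growth of mitochondrial fusion-defective yeast strains at non-permissive 37C in YPEG medium over 48 hours. Viability is quantified by luciferase luminescence.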
Nrf2 inh: inhibitors of Nrf2 signaling; A549 ARE-Fluc reporter, luciferase luminescence, 18-24 h; Potency, µM (doses to about 46 µM), for inactives: top-dose activity change, negative = inhibition, hits mostly inhibitors; 360,000 tested, 2.1% active; also: % is scaled to controls: 0 for no effect and ±100 for the full control effect; nearly all actives have a fitted effect of over 60% in size
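In this cell-based qHTS, ARE-driven firefly luciferase in A549 cells reports Nrf2 activity; the luminescent signal after BugLite lysis is the measured value, with a prior CellTiter-Fluor read for cell health.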
A549 tox: counter-screen for Nrf2 inhibitors: cytotoxicity in A549 cells; A549 ARE-Fluc cells, CellTiter-Fluor viability, 18-24 h; Potency, µM (titrated, usually from 46 µM), for inactives: at the top dose activity change, negative = cytotoxicity, hits mostly inhibitors; 390,000 tested, 0.16% active; also: % is scaled to controls: 0 for no effect and ±100 for the full control effect
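A549 ARE-Fluc cells in 5% FBS OPTI-MEM, 5000 cells/well, rested 2 h then exposed to compounds in concentration-response for 18-24 h at 37 °C. Viability by CellTiter-Fluor fluorescence (Ex 405/Em 525) after 30 min; luciferase luminescence (BugLite, 15 min, RT) read afterwards.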
TrxR1 substrate: rat thioredoxin reductase 1 substrate activity; purified TrxR1 substrate turnover, NADPH consumption readout; Potency, µM (top dose mostly 114 µM), without a hit: top-dose activity change, negative = substrate turnover; O89049; 390,000 tested, 0.01% active; AID 588456; also: % is scaled to controls: 0 for no effect and ±100 for the full control effect; nearly all actives have a fitted effect of over 50% in size
Target sequence (O89049 whole entry, looked up): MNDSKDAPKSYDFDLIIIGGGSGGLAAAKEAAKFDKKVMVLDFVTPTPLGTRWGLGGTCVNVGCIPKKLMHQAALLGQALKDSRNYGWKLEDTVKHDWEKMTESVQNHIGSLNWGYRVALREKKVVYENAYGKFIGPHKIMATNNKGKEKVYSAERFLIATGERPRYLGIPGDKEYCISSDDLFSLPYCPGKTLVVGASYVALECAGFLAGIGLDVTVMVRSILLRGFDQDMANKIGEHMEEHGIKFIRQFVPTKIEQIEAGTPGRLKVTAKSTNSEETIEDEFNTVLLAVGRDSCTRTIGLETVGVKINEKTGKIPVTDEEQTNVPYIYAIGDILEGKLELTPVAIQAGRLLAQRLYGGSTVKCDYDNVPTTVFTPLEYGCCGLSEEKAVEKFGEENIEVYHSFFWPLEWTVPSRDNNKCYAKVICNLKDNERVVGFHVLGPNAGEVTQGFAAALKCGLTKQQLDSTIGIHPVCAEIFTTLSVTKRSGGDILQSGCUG
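Rat TrxR1, dispensed at 90 nM, was prereduced with 400 uM NADPH (final) for 5 min at ~22 deg C, then incubated with compound 15 min before 400 uM selenite. A first-read NADPH fluorescence drop versus no-compound background flagged substrates.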
TrxR1 inh: inhibitors of rat thioredoxin reductase 1; O89049; recombinant rTrxR1, NADPH fluorescence consumption, selenite substrate; Potency, µM (highest dose often 114 µM), for the others: at the top dose activity change, negative = inhibition, hits mostly inhibitors; 390,000 tested, 1% active; also: % is scaled to controls: 0 for no effect and ±100 for the full control effect; nearly all actives have a fitted effect of over 65% in size
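Rat TrxR1 (90 nM in the dispensed reagent) was pre-reduced with 400 uM NADPH for 5 min at room temperature, then incubated with compound for 15 min. After 400 uM selenite was added, NADPH fluorescence (Ex 340/Em 450 nm) was followed for 8 min.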
IDH1 R132H inh: blocks human mutant IDH1 R132H enzyme. O75874. IDH1-R132H enzyme, NADPH consumption, diaphorase/resazurin fluorescence. Potency, µM (series often up to 76.6 µM), for inactives: at the highest dose activity change, negative = inhibition, usual class: inhibitors. 390,000 tested, 0.093% active. AID 602179; also: % is scaled to controls: 0 for no effect and ±100 for the full control effect; nearly all actives have a fitted effect of over 65% in size
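IDH1-R132H (0.5 ug/mL) preincubated 30 min with compound, then NADPH (0.016 mM) and alpha-KG (2 mM) added; 80 min at RT, pH 7.5. Remaining NADPH coupled via diaphorase/resazurin to fluorescence (540/590 nm); concentration-response curves normalized to no-enzyme control.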
An asterisk follows results filed as active; ? = inconclusive; · = no result shown; [ ] = dose if it differs, or a comment. Rows were chosen to be rich in hits. Some 3.1% of all compounds tested hit in one or more screens of this group. Calls follow the shape of the dose curve; as a rule, active = well fitted curve in the direction sought with a large enough effect; inconclusive = small, poorly fitted or top-dose-only effect, or another doubt; inactive = no such curve, though single readings can be large; an effect the other way counts as inactive or inconclusive. Potency is read from the fitted curve at half-maximal effect.

SMILES	Mito fusion yeast	Nrf2 inh	A549 tox	TrxR1 substrate	TrxR1 inh	IDH1 R132H inh
Cc1cccc(/C=N/NC(=O)c2cc3c(s2)-c2ccccc2CC3)c1	11µM*	-20%	-12%	30%[57.1 µM]	38%[57.1 µM]	4%
NC(=O)c1ccccc1NC(=S)NC(=O)CCc1ccccc1	3%	14%	-4%	-14%	-31%	-1%
O=C(CSc1ccc(Cl)cc1)c1ccco1	5%	1%	-2%	6%	45µM*	8%
O=C(CCSc1ccc(Cl)cc1)c1ccco1	5%	-10%	1%	4%	10µM*	-1%
O=C(Nc1cccc(-c2nn3c(=O)cc(N4CCNCC4)nc3s2)c1)C1CCNCC1	·	-1%	12%	·	·	·
CCOC(=O)N1c2ccccc2Sc2ccccc21	7%	-11%	-2%	-1%	24%	9%
Cn1c(=O)c2c(nc(N/N=C/c3cccs3)n2Cc2ccccc2)n(C)c1=O	24%	?	0%	1%	15%	11%
CSc1ccc(NC(=O)N2CCC(C(=O)c3ccc(F)cc3)CC2)cc1	20%	16µM*	-8%	-8%	-4%	-4%
O=c1[nH]c2ccc(S(=O)(=O)N3CCN(S(=O)(=O)c4c(F)cccc4F)CC3)cc2[nH]c1=O	·	4%	-10%	·	·	·
Cc1ccccc1CN1C(=O)c2ccccc2S1(=O)=O	14%	28%	8%	-7%	22%	-3%
Nc1c(S(=O)(=O)c2ccccc2)c2nc3ccccc3nc2n1Cc1ccco1	5%	26µM*	?	209%	?	-11%
OCCN(Cc1ccccc1)Cc1ncccc1O	·	3%	-7%	-4%	-2%	-6%
CCOc1ccc(NC(=O)CSc2nc(-c3cccs3)cc(C(F)(F)F)c2C#N)cc1	·	1%	-4%	-1%	17%	0%
COc1cc(C2C(C(=O)Nc3ccccc3C)=C(C)Nc3nc(SCc4cc(C)ccc4C)nn32)ccc1O (stereo not drawn)	·	16µM*	?	8%[57.1 µM]	22%[57.1 µM]	-10%
O=C(CSc1nc2ccc([N+](=O)[O-])cc2[nH]1)NC1CCCCCC1	11%	13µM*	?	-3%[57.1 µM]	-8%[57.1 µM]	-8%
O=C(N/N=C\c1cccc(OC(=O)c2ccco2)c1)c1ccc2c(c1)OCO2	3%	2.3µM*	-2%	-8%	-7%	3%
CCc1ccccc1N(C)C(=O)c1cc2c(Cl)nc3ccc(C)cc3c2s1	·	2%	-1%	7%	12%	9%
Cc1cc(C)cc(NC(=O)Nc2nnc(N(C)C3CCCCC3)s2)c1	·	12%	8%	-4%	4%	6%
Cn1ccc2cc(S(=O)(=O)N3CCC(C(=O)NCCc4ccccc4)CC3)ccc21	·	·	0%	1%[57.1 µM]	4%[57.1 µM]	-6%
C=C1CCN(C(CC(C)C)C(=O)O)S(=O)(=O)c2ccccc21 (stereo not drawn)	·	12%	-3%	-6%	?	·
Cn1c(=O)cc(SCC(=O)Nc2cccnc2)c2ccccc21	1%	?	-3%	5%[57.1 µM]	9%[57.1 µM]	3%
O=C(CSc1oc(-c2ccco2)nc1S(=O)(=O)c1ccc(F)cc1)NCC1CCCO1 (stereo not drawn)	5%	12%	10%	5%	16µM*	-1%
COc1ccc(C[C@H](N)C(=O)N[C@H]2[C@@H](O)[C@H](n3cnc4c(N(C)C)ncnc43)O[C@@H]2CO)cc1	-1%	1.5µM*	1.5µM*	-5%	4%	-4%
CCN1C(=NCc2cccc(Cl)c2)N[C@@H](c2cccc(C(F)(F)F)c2)C(C(=O)OC)=C1C	·	·	·	-5%	13%	·
Cc1cc(C)cc(C(=O)NCC(=O)N2CCN(c3cccc(Cl)c3)CC2)c1	4%	21µM*	-20%	-1%	16%	5%
SMILES	Mito fusion yeast	Nrf2 inh	A549 tox	TrxR1 substrate	TrxR1 inh	IDH1 R132H inh
CCN(CC(O)CON=C1c2ccccc2-c2ccccc21)S(=O)(=O)c1ccc(C)cc1 (stereo not drawn)	26%	21µM*	?	-7%	-9%	1%
COc1ccc(N2CCN(Cc3nc4c(c(=O)[nH]c(=O)n4C)n3Cc3ccccc3C)CC2)cc1	·	?	5%	3%	5%	2%
Cc1cc(=O)[nH]c(N/N=C2/CCCC/C2=C\c2ccccc2)n1	4%	4%	1%	-2%	40µM*	1%
Cc1nn(C)c(C)c1CN(C)C(=O)c1cc2n(n1)C(C(F)(F)F)CC(c1cccs1)N2 (stereo not drawn)	0%	13µM*	-2%	-1%	-7%	0%
Cc1cccc(NCCC(=O)c2ccc([N+](=O)[O-])cc2)c1C	2%	1%	7%	0%	4.5µM*	1%
Cc1cc(C2=NNC(=NC3CC3)SC2)c(C)n1-c1ccccc1	-6%	6.5µM*	0%	-2%	22%	4%
CCNc1nc(C#N)nc(Nc2ccccc2)n1	·	-13%	-3%	-10%	-21%	·
COc1ccc(N2C(=O)CC(Sc3nc4ccccc4s3)C2=O)cc1 (stereo not drawn)	-8%	?	4%	-13%[57.1 µM]	2%[57.1 µM]	7%
NNC(=O)c1ccc(C(=O)N(c2ccccc2)c2ccccc2)cc1	·	·	·	-4%	-6%	·
O=[N+]([O-])c1ccc2c(c1)C=C/C2=C\c1ccccc1	·	·	·	3%	6%	·
CC#CCN1c2ccccc2[C@]23C[C@@H](C(=O)OC)N(C(=O)c4cc(C)oc4C)C2=NC(C(=O)OC)=C(C(=O)OC)[C@H]13	?	16µM*	-15%	-2%	1%	-15%
CCOc1cc(CNC(=O)C(NS(=O)(=O)c2cccs2)C(C)C)cc(OCC)c1OCC (stereo not drawn)	·	·	-3%	6%[57.1 µM]	21%[57.1 µM]	-9%
COc1ccc(Br)cc1CNC(=O)CCSCc1ccc(C)cc1	·	·	15%	3%[57.1 µM]	21%[57.1 µM]	-10%
CC(=O)N(C1=C(N)C(=O)c2ccccc2C1=O)C(C)C	-4%	?	-6%	3%	79µM*	13%
O=[N+]([O-])c1ccc(Oc2ccc(S(=O)(=O)Nc3ccccc3)cc2)cc1	?	18µM*	-2%	13%[57.1 µM]	8%[57.1 µM]	-8%
Cn1nc(C(C)(C)C)cc1C(=O)O	1%	3%	1%	-15%	-20%	-4%
Cc1ccc(C2C(/C=C3/SC(=S)NC3=O)=C(c3cccs3)Oc3ccccc32)cc1 (stereo not drawn)	14%	13µM*	10µM*	-7%	-27%	-10%
COc1cc(C(N)=O)cc(Br)c1OCc1ccccc1	?	-3%	12%	-15%	-9%	3%
COc1ccc(-c2cc(C3CCN(c4cc(Cl)nc(N)n4)CC3)[nH]n2)cc1	8%	13µM*	?	-13%	13%	1%
